{
  "source": "PubChem BioAssay (NCI)",
  "note": "This is part of a sample that, as a whole, favours compounds with a hit. Of some 83,000 tested, about 20% had one in any assay.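 Cells were grown in 96-well plates and exposed to the test compound at a single concentration for 48 hours; results are reported as percent growth, with values below 10 considered active.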 Calls of active or inactive are those of the source.",
  "data": [
    {"tested_on": "PC-3 prostate", "test": "NCI-60 one-dose screen, 48 h (100 = growth as untreated, 0 = no growth, -100 = all killed)", "details": "10 µM unless noted", "values": [
      {"smiles": "CCC(=O)OCc1ccc(OC)cc1", "growth": "88.1% (inactive)"},
      {"smiles": "COc1ccc2[nH]cc(C3(c4c[nH]c5ccc(OC)cc45)C(=O)Nc4ccc(F)cc43)c2c1", "growth": "9.66% (active)"},
      {"smiles": "CN1C(=O)NC(Cc2c[nH]c3c(Cl)cccc23)C1=O", "note": "(stereo unspecified)", "growth": "82.9% (inactive)"},
      {"smiles": "NC(N)=N/N=C/c1ccc(Cl)cc1", "growth": "84.8% (inactive)"},
      {"smiles": "CC(C)(c1ccccc1)c1cc(O)c(C(C)(C)c2ccccc2)cc1O", "growth": "16.9% (inactive)"},
      {"smiles": "COc1cc(-c2nn(C(=O)NCCN3CCN(C)CC3)cc2-c2ccncc2)ccc1Cl", "growth": "74.3% (inactive)"},
      {"smiles": "CCCCCCCCCCCCCCCCCC(=O)[O][Sn]([CH2]CCC)([CH2]CCC)[CH2]CCC", "growth": "-69.3% (active)"},
      {"smiles": "CC(C)c1nc2ccccc2n1CC(=O)N/N=C/c1cccc(O)c1", "growth": "87.9% (inactive)"},
      {"smiles": "O=C(Nc1ccc(Cl)cc1)c1cc(-c2ccc(Cl)cc2)c2sc(=O)[nH]c2n1", "growth": "-13.5% (active)"},
      {"smiles": "Oc1ccc(-c2nnc3c4[nH]ccc4ncn23)cc1", "growth": "94.3% (inactive)"},
      {"smiles": "Cc1nc(N)nc2c1CCC(Nc1ccccc1)S2", "note": "(stereo unspecified)", "growth": "90.6% (inactive)"},
      {"smiles": "NNC(=O)CSc1nc2scc(-c3ccccc3)c2c(=O)n1-c1ccccc1", "growth": "80.5% (inactive)"},
      {"smiles": "COC(=O)C(Br)(C(=O)OC)C(Br)C(Br)C(Br)c1ccccc1", "note": "(stereo unspecified)", "growth": "93.3% (inactive)"},
      {"smiles": "COc1cnc2c(c1)C(=O)c1c-2n(CCCN2CCN(C)CC2)c(=O)c2cc(Cl)ccc12", "growth": "40.5% (inactive)"},
      {"smiles": "COc1cc([N+](=O)[O-])cc(OC)c1OC", "growth": "94.9% (inactive)"},
      {"smiles": "O=c1oc2ccccc2cc1-c1cc(-c2ccc(-c3cc(-c4cc5ccccc5oc4=O)nc(-c4cc5ccccc5oc4=O)c3)cc2)cc(-c2cc3ccccc3oc2=O)n1", "growth": "101% (inactive)"}
    ]}
  ]
}
